Screening data (PubChem BioAssay)
TEAD-YAP inh = TEAD-YAP interaction inhibition; HEK-TIYL cells, TEAD-Gal4/YAP UAS-luciferase luminescence; inhibition, % at 9.12 µM; 1.4% of 640,000 active; AID 1259422; in the data active means inhibition above about 32%;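 further: 0% = median of test compound wells and 100% = reference inhibitor wells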
GPR151 activ = activates the human receptor GPR151. Q8TDV0. PathHunter beta-arrestin GPR151 cells, luminescence. activation, % at 11.2 µM. 1% of 650,000 active. AID 1508602; in the data active means activation above about 4.9%;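 further: 0% = median of compound wells and 100% = cells with positive control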
Target sequence (Q8TDV0 whole entry, looked up): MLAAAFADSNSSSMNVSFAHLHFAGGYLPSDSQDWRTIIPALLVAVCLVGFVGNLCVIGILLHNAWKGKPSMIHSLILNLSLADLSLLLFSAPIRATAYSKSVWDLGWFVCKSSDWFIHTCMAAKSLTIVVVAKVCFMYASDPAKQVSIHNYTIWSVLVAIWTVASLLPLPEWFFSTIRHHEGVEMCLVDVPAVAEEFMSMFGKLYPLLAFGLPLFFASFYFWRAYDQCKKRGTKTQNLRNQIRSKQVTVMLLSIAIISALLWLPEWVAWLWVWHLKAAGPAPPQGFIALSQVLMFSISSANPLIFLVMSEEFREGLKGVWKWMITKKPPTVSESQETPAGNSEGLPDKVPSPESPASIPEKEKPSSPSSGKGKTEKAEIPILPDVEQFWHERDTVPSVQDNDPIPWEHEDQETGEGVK
MITF inh = blocks human microphthalmia-associated transcription factor. O75030. AlphaScreen MITF homodimerization, bead proximity signal. inhibition, % at 2.6 µM. 0.91% of 650,000 active. AID 1259374; in the data active means inhibition above about 50%;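 further: 0% = vehicle wells with protein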
FBW7 act = activators of human E3 ligase FBW7; AID 1259310; normalized activity (activation), % at 26.1 µM; 0.13% of 650,000 active; AlphaScreen FBW7–phospho-cyclin E peptide binding, activator screen; in the data active means normalized activity above about 1.9%;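 further: purified mutant Fbw7 with reduced substrate affinity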
Numbers without * were called inactive; ! = not confirmed by another sample. Hits are enriched below; roughly 3.5% of the tested compounds scored in any of these assays.

SMILES | TEAD-YAP inh | GPR151 activ | MITF inh | FBW7 act
Cc1ccc(NC(=O)c2ccccc2)s1 | 57.3* | -5.0 | 2.6 | -0.1
C[n+]1ccccc1/C=C1\Sc2ccccc2N1CCO | 13.4 | 0.4 | 5.7 | -0.2
COc1ccc(C2C(C#N)=C(N)OC3=C2C(=O)CC(C)(C)C3)c(OC)c1OC (stereo not given) | -7.0 | 0.5 | 16.3 | -0.1
CCn1cc(C(=O)Nc2cccc(O)c2)c(=O)c2ccc(C)nc21 | 1.6 | 0.2 | 11.9 | 0.0
CCOC(=O)Cc1nnc(NC(=O)c2cccc(C)c2)s1 | 8.7 | -0.1 | 11.9 | 0.0
CNC(=O)Cn1nc(-c2ccc(C)cc2)c2ccccc2c1=O | -3.5 | 2.0 | 6.7 | 0.2
Cc1nc(C(=O)N2CCCC(c3nc(-c4ccncc4)ncc3-c3ccccc3)C2)cs1 (stereo not given) | 53.6* | -0.9 | -16.9 | 0.2
Oc1ccc(CNc2ccc(Cl)cn2)c2cccnc12 | 54.1* | -1.1 | 31.2 | -0.7
CCCCNC(=O)CSc1nc(Nc2ccc3c(c2)OCO3)c2ccccc2n1 | 16.5 | 0.6 | 2.2 | 0.0
COc1ccc(/C=C2\Oc3c(ccc(O)c3CN3CCCC3)C2=O)cc1 | 2.2 | -0.1 | 14.7 | -0.1
COc1ccc(C2C(C(=O)Nc3ccccc3C)=C(C)NC3=C2C(=O)CCC3)c(OC)c1 (stereo not given) | -4.7 | 0.8 | -7.5 | 0.0
Nc1nccc(-c2ccc3nc(C4COc5ccc(C(=O)NC6CCCC6)cc5C4)[nH]c3c2)n1 (stereo not given) | -1.7 | 1.7 | 14.0 | 2.4*
CCOC(=O)c1c(N)sc2c1CCC/C2=N\O | 52.6* | -0.6 | 6.0 | -0.3
COc1cc(/C=C/c2[nH]c(=O)[nH]c(=O)c2[N+](=O)[O-])ccc1OCc1ccccc1 | -11.1 | -1.2 | 19.6 | 0.9
CCCCOC(=O)c1cccc(NC(=O)COc2ccc(Cl)cc2Cl)c1 | 57.4* | 1.0 | -4.1 | 0.1
COc1ccccc1C(=O)NNc1nc2c(C)cccc2s1 | 33.0* | 0.8 | 0.5 | -0.2
O=c1cc(-c2ccccc2)oc2cc(O)ccc12 | 51.1*! | -2.0 | -6.1 | -0.2
Cc1ccc(CC(=O)N2CC(=O)Nc3ccccc32)cc1 | 45.1* | 3.6 | 6.4 | 0.0
CCCN1C(=O)C(=O)c2cc(Br)ccc21 | 62.5* | -0.2 | -12.6 | -0.2
Cc1[nH]c2ccc(-c3nnc(SCC(=O)N(C(C)C)C(C)C)o3)cc2c1C | 35.9* | -1.2 | 17.8 | 0.1
O=C(Nc1ccc(O)cc1)c1c(O)c2c([nH]c1=O)CCCC2 | 68.3* | 2.0 | 4.0 | -0.1
CC1=CSC2=NC(=O)/C(=C/c3cc(C)n(-c4ccccc4F)c3C)C(=N)N12 | 52.0* | 0.2 | 28.9 | 0.1
COc1cc(Nc2nc(NCc3nc4ccccc4[nH]3)c3ncn(Cc4ccc(C(F)(F)F)cc4)c3n2)cc(OC)c1OC | 42.9* | -0.5 | 3.7 | 0.0
Cc1ccc2nc(C(F)(F)F)c(C#N)c(N)c2c1 | 44.9* | -0.6 | -10.2 | -0.1
N#CC1=C(SCC(=O)Nc2ccccc2[N+](=O)[O-])NC(=O)CC1c1ccccc1F (stereo not given) | 34.0* | 1.1 | 27.8 | 0.6
SMILES | TEAD-YAP inh | GPR151 activ | MITF inh | FBW7 act
CC(=O)NCC(=O)N1CCC(Oc2ccc(C(=O)NCCc3ccccc3)cc2)CC1 | 33.0* | -0.9 | 6.7 | 0.2
COc1cc(C(=O)N/N=C(C)/C=C/c2ccccc2)cc(OC)c1OC | 64.2* | 1.3 | 15.3 | -0.1
COCC(C)n1c(C)cc(C(=O)CSc2nc3ccccc3[nH]2)c1C (stereo not given) | 40.1* | 3.2 | 8.2 | -0.1
O=C(CCNS(=O)(=O)c1ccc(Br)s1)NCc1ccc(F)cc1 | 11.2 | 0.0 | 7.9 | 0.2
COc1ccc(N2CCN(C(=O)CSc3nc4[nH]ncc4c(=O)n3-c3cccc4ccccc34)CC2)cc1 | -5.7 | 0.5 | 8.8 | -0.1
COc1ccc(-c2c(C)oc3cc(O)cc(O)c3c2=O)cc1 | 19.9 | 1.2 | 1.3 | -0.1
COc1ccc(OC)c(C2C(C#N)=C(N)N(N(C)C)C3=C2C(=O)CC(C)(C)C3)c1 (stereo not given) | 5.6 | 0.4 | 6.1 | -0.1
CN(C)c1ccc(/C=C/CN2CCC3(CCC(CNC(=O)c4ccccc4)O3)CC2)cc1 (stereo not given) | 0.6 | 0.4 | 3.0 | -0.2
COc1cccc(N/C(SCc2cccc([N+](=O)[O-])c2)=C(/C#N)C(=O)NCc2cccs2)c1 | -10.4 | 0.1 | -5.2 | -0.1
CCN(CC)CCn1c(NCc2ccc(OC)c(OC)c2)nc2ccccc21 | -14.6 | -0.2 | 8.4 | -0.1
CC(=O)Nc1cccc(-c2cnc3c(N4CCOCC4)nccn23)c1 | 78.8* | -0.7 | 11.2 | -0.9
CC(C)N1C/C(=C/c2cccnc2)C(=O)/C(=C/c2cccnc2)C1 | 52.1* | 0.2 | 11.2 | 0.3
COC(=O)c1c(C(=O)c2ccc(F)cc2)[nH]c2ccccc12 | 50.2* | 0.2 | 0.3 | 0.0
CC(C)(C)C1(O)CC(C(F)(F)C(F)(F)F)=NN1C(=O)C1CC1 (stereo not given) | -4.6 | -0.3 | 5.5 | 0.4
Cc1ccc(N2C(=O)CC(Sc3nc(C)cc(C(F)(F)F)c3C#N)C2=O)cc1 (stereo not given) | -10.3 | -2.5 | 18.2 | 0.0
CC(C)(C)c1ccc(C(=O)Nc2ccc3c(c2)CN(C(=O)c2ccco2)CC3)cc1 | 85.7* | 2.5 | 6.6 | 0.2
COc1ccccc1CNC(=O)COc1ccccc1 | -24.5 | 3.8 | -0.3 | 0.1
COC(=O)C1=C(C)NC(=O)NC1c1cccc(OC)c1O (stereo not given) | 1.9 | -0.2 | 3.1 | -0.3
CCN(CC)CCOC(=O)c1c(C)oc2ccc(O)c(Cl)c12 | 5.5 | -1.9 | 11.9 | 0.1
Cc1ccc(-c2nnc(Nc3ccccc3)o2)cc1 | 44.3* | -9.8 | 4.8 | 0.0
COc1ccc(NC(=O)c2cc(-c3ccccc3F)no2)cc1OC | 6.2 | -0.8 | 6.8 | 0.0
CCC(C)C(NC(=O)OC(C)(C)C)C(=O)NC(CCC(=O)OCc1ccccc1)C(N)=O (stereo not given) | 3.2 | -0.1 | 9.4 | 0.0
Cn1cccc1/C=N/NC(=O)c1nc(N)n[nH]1 | -14.2 | -1.2 | -3.0 | -0.4
Cc1[nH]n(-c2nc(-c3ccccc3)cs2)c(=O)c1C(c1ccccc1)C(C#N)C(N)=O (stereo not given) | 59.0* | -0.4 | -7.0 | -0.2
N#C/C(=C(/O)COC(=O)c1cccc(Br)c1)c1nc2ccccc2[nH]1 | 5.2 | 1.2 | -12.3 | 0.0
SMILES | TEAD-YAP inh | GPR151 activ | MITF inh | FBW7 act
COc1ccc(CCNc2nc(NC3CCC(O)CC3)nc3c2ncn3-c2ccccc2)cc1 (stereo not given) | 48.5* | 1.2 | 8.2 | -0.1
Cc1cccc(NC(=O)C2C3C=CC4(O3)C2C(=O)N(Cc2ccccc2F)C4C(=O)NC2CCCC(C)C2C)c1 (stereo not given) | -6.7 | -1.1 | -15.3 | -0.1
O=C1c2ccc3c4c(ccc(c24)C(=O)N1CCCCO)C(=O)N(CCCCO)C3=O | 78.9* | -1.1 | 35.0 | -0.6
O=C1CCCN1CCCNc1cc(Cl)ncn1 | 5.2 | 0.0 | 8.9 | 0.1
Cc1ccc(C(=O)c2cc([N+](=O)[O-])ccc2N2CCOCC2)cc1C | 41.6* | -0.1 | 0.0 | -0.1
O=[N+]([O-])c1cc(CN2CCc3ccccc3C2)c(O)c2ncccc12 | 8.7 | 0.3 | 20.7 | -0.6
Nc1cccc(-c2nc(NCCCN3CCCC3=O)c3ncn(-c4ccsc4)c3n2)c1 | 62.4* | -0.1 | 12.6 | 0.2
